Source: PubChem (several laboratories)
PfHsp40 rescue: rescue of PfHsp40-mediated yeast toxicity; S. cerevisiae expressing PfHsp40, growth rescue, ATP luminescence; 340,000 tested, 0.68% active; growth rescue, % at 12.5 µM; AID 504582; in the data active means growth rescue above about 28%, passing the limit was not always enough; inconclusive means no clear call, values can overlap the other calls;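 further: yeast W303a lacking pdr1 and pdr3 grown in galactose medium; growth measured after three days at 30 °C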
MazF activator: increases E. coli MazEF RNase cleavage of RNA. P0AE70. FAM/BHQ RNA-DNA oligo cleavage fluorescence, 5 h. activation, % at 20 µM. 350,000 tested, 0.32% active. AID 504720; in the data active means activation above about 50%
Bead autofluor: flagged as autofluorescent in microsphere protease counterscreen; compound autofluorescence counterscreen, microsphere flow cytometry; active compounds read high; fluorescence intensity (test concentration not listed); 360,000 tested, 3.1% active; in the data active means fluorescence intensity above about 16000; inconclusive means no clear call, values can overlap the other calls
BoNT A protease: blocks Botulinum neurotoxin A light chain protease; multiplex microsphere protease substrate cleavage, flow cytometry; 360,000 tested, 0.17% active; inhibition, % at 10 µM; further: plate controls were buffer without enzyme for full effect and enzyme alone for no effect
BoNT-F LC inh: inhibitors of Botulinum neurotoxin F light chain protease | 360,000 tested, 0.22% active | Multiplex microsphere protease cleavage assay, flow cytometry | inhibition, % at 10 µM | AID 588497; in the data active means inhibition above about 35%, passing the limit was not always enough; inconclusive means no clear call, values can overlap the other calls; further: plate controls were buffer without enzyme for full effect and enzyme alone for no effect
Anthrax LF inh2: anthrax lethal factor protease inhibition; 360,000 tested, 0.12% active; AID 588501; inhibition, % at 10 µM; multiplex microsphere protease cleavage assay, LF; P15917; further: plate controls were buffer without enzyme for full effect and enzyme alone for no effect
Target sequence (P15917 whole entry, looked up): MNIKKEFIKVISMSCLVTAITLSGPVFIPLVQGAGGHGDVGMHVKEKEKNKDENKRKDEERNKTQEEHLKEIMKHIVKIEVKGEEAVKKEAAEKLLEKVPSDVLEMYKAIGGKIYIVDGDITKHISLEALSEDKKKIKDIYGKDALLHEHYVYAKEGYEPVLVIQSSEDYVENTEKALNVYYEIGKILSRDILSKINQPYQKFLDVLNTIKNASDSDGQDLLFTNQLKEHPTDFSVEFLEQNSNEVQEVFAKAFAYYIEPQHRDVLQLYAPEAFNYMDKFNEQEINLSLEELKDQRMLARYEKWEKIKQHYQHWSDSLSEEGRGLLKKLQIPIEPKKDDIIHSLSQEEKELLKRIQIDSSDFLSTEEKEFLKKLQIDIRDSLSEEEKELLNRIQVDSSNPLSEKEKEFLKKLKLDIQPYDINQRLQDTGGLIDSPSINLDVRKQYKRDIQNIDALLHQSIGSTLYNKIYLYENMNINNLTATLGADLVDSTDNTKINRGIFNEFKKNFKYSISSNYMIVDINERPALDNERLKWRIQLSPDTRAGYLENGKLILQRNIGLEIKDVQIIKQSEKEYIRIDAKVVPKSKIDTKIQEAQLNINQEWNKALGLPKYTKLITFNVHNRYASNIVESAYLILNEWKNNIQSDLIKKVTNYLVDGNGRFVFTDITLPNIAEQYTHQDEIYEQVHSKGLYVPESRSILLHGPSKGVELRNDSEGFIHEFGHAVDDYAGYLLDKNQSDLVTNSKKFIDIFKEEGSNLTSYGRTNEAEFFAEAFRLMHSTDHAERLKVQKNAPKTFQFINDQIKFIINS
BoNTA LC inh 1: blocks botulinum neurotoxin A light chain protease; multiplex microsphere protease assay, flow cytometry; inhibition, % at 10 µM; 720 tested, 3% active; shares compounds with BoNT-F LC inh; AID 602139; in the data active means inhibition above about 32%
BoNTF LC inh 1: BoNT/F light chain protease inhibition | multiplex microsphere protease cleavage assay, flow cytometry | 720 tested, under 10 active | inhibition, % at 10 µM | shares compounds with BoNT-F LC inh | AID 602140; call rule not given here
LF protease CP1: Bacillus anthracis lethal factor protease inhibition. multiplex microsphere protease cleavage assay, LF. inhibition, % at 10 µM. shares compounds with BoNT-F LC inh. 720 tested, under 10 active; call rule not given here
The depositor's hits bear a star; ? = inconclusive; . = no result given. Sampled rows, rich in hits. Any-hit rate of the full collection: about 4.3%. Unless noted, no stated cut-off is given here; in the data, active means inhibition above about 30%; inconclusive means no clear call, values can overlap the other calls; inactive means below that.

SMILES	PfHsp40 rescue	MazF activator	Bead autofluor	BoNT A protease	BoNT-F LC inh	Anthrax LF inh2	others
C=CCC[C@@H](Cc1ccc(F)cc1)C(=O)OC[C@H]1CCCN1C(=O)[C@@H](CC=C)CC(=O)N[C@H](CO)Cc1ccccc1	38.6*	1.0	4285	-0.3	-7.5	-0.6
CCOC(=O)c1c(N2C(=O)C3C4C=CC(C4)C3C2=O)sc2c1CCC(C)C2 (stereo unspecified)	0.2	4.1	2487	-0.5	-17.8	-1.8
CCOC(=O)CCCCC(=O)c1[nH]c(=O)[nH]c1CSc1nc2ccccc2[nH]1	-0.1	-11.2	7134	5.0	36.5*	0.3	BoNTA LC inh 1=-0.4;BoNTF LC inh 1=-5.9;LF protease CP1=-3.2
CCOC(=O)NCc1ccc2c(c1)cc(C)n2C	2.6	-1.6	13397	41.3*	21.5	41.8*	BoNTA LC inh 1=-0.1;BoNTF LC inh 1=-7.5;LF protease CP1=-1.2
COc1ccc(NC(=O)CSc2nc(N)c3cc4c(nc3n2)CC(C)(C)OC4)cc1	10.9	-18.4	4147	4.2	47.3*	11.4	BoNTA LC inh 1=-0.1;BoNTF LC inh 1=3.1;LF protease CP1=1.7
NC(=O)COC(=O)C1CSC2(c3ccc(F)cc3)CCC(=O)N12 (stereo unspecified)	0.1	-7.0	3584	-1.7	-3.6	8.0
CCOc1ccccc1/C=c1\sc2ncnn2c1=O	-0.2	-3.8	21270*	?	-0.5	-4.1
COc1cc(NC(=O)COc2cc(O)c3c(c2)OC(C)(C)CC3=O)cc(OC)c1	6.8	-1.6	5475	0.2	8.3	2.0
CCN(C(=O)COC(=O)c1c(C)c(-c2ccccc2)nc2ccccc12)C1CCS(=O)(=O)C1 (stereo unspecified)	0.7	-2.0	4239	0.6	-1.9	-4.5
Cc1ccc(NC(=O)Cn2cccc2)cc1	-0.7	3.9	2698	-0.6	-3.2	-2.1
COc1ccccc1N(C(=O)c1snc(C(N)=O)c1N)C(C(=O)NC1CCCC1)c1ccc(N(C)C)cc1 (stereo unspecified)	-0.1	3.4	2939	-0.4	-12.1	3.3
COc1cc(SC)ccc1C(=O)NCCN1CCOCC1	0.4	5.7	4147	3.7	?	37.1*	BoNTA LC inh 1=-1.0;BoNTF LC inh 1=-1.7;LF protease CP1=-4.3
COc1ccc(-c2cn3cc(C(=O)NN)ccc3n2)cc1	-0.5	3.0	3767	-0.1	-2.0	-1.9
CCCn1c2ccccc2c2nc3ccccc3nc21	5.1	-6.8	4676	57.0*	-6.4	31.2*	BoNTA LC inh 1=12.3;BoNTF LC inh 1=4.0;LF protease CP1=8.7
O=C(OCc1nc2ccccc2[nH]1)C12CC3CC(CC(C3)C1)C2	4.1	2.8	17109*	-3.5	-11.1	-4.8
COc1ccc(S(=O)(=O)N2CCN(Cc3ccc(OC)c(OC)c3)CC2)cc1	0.4	-21.2	3690	-6.3	?	42.5*	BoNTA LC inh 1=-1.7;BoNTF LC inh 1=-1.8;LF protease CP1=-1.6
COc1ccc(-c2ccc(C(=O)NCc3ccncc3)c3occc23)c(C)c1	.	.	4100	-0.2	-0.2	-5.6
O=C(Cc1ccc(Br)cc1)N1CCN(C(=O)c2ccccc2)CC1	-1.2	3.8	8280	1.2	1.5	0.2
Cc1nc(C)c(-c2ccn(C(=O)NC(C)C)n2)s1	-0.3	-15.5	3164	0.8	38.3*	3.2	BoNTA LC inh 1=1.7;BoNTF LC inh 1=-2.0;LF protease CP1=2.6
OC(CNCc1ccccc1F)COc1cccc2ccccc12 (stereo unspecified)	0.2	8.2	3445	2.3	35.4*	5.8	BoNTA LC inh 1=0.6;BoNTF LC inh 1=-8.4;LF protease CP1=0.2
O=C(c1cc2ccccc2o1)N(Cc1ccco1)Cc1cccs1	164.8*	-9.7	5633	1.3	-9.2	2.2
O=C(NCCCN1CCOCC1)c1ccc(NS(=O)(=O)c2ccccc2)cc1	-0.3	6.4	5988	0.1	3.4	5.8
Cc1c(NC(=O)c2ccccc2N(C)S(=O)(=O)c2ccccc2)c(=O)n(-c2ccccc2)n1C	0.2	7.3	6019	43.7*	48.5*	-25.4	BoNTA LC inh 1=0.7;BoNTF LC inh 1=3.3;LF protease CP1=-0.9
Cc1cc2cc(CNC(=O)C(C)Oc3ccccc3)ccc2n1C (stereo unspecified)	1.2	-0.8	2556	90.0*	-56.9	-10.2	BoNTA LC inh 1=3.8;BoNTF LC inh 1=-4.3;LF protease CP1=2.2
CCOC(=O)c1ccc(Oc2nc(NC)nc(SC)n2)cc1	-1.1	7.5	9020	-1.4	-10.9	-0.6
SMILES	PfHsp40 rescue	MazF activator	Bead autofluor	BoNT A protease	BoNT-F LC inh	Anthrax LF inh2	others
CC(C)(C)NC(=O)CN(C(=O)CCN1CCCc2ccccc21)C(C)(C)C	?	9.9	20626*	12.6	-6.0	5.6
CN1CCN(S(=O)(=O)c2ccc(Cl)c(C(F)(F)F)c2)CC1	0.6	8.7	3630	0.1	4.1	4.1
O=C(OCn1ncc(Cl)c(Cl)c1=O)c1ccccc1Cl	1.6	10.4	16218*	-0.3	-4.0	-1.0
CC(=O)c1ccc(-n2c(CCC(=O)O)ccc2-c2cccs2)cc1	-0.9	5.0	9453	1.4	-1.2	0.3
CCCCNC(=O)CSc1nc2ccccc2c(=O)n1CCNC(C)=O	-1.4	3.5	9968	-2.1	-8.6	-3.3
COc1cccc(-c2ncn(CCc3ccccc3OC)c2C(C)C)c1	.	.	5845	-0.7	1.5	-12.1
Cc1ccc(S(=O)(=O)N2CCN(C(=O)COC(=O)COc3ccccc3)CC2)cc1	-0.3	5.2	20093*	0.5	1.7	-0.7
CC(C)n1c(NCc2ccccc2O)nc2ccccc21	-1.2	12.4	3793	-1.4	48.7*	0.8	BoNTA LC inh 1=-0.5;BoNTF LC inh 1=-2.9;LF protease CP1=-0.7
CCC(CC)C(=O)NCc1ccc2c(c1)cc(C)n2C	-0.3	0.3	3772	32.0*	-37.0	-1.3	BoNTA LC inh 1=1.7;BoNTF LC inh 1=-4.6;LF protease CP1=-1.9
CSc1ccccc1NC(=O)c1c(Br)cnn1C	-0.9	-5.7	2653	0.0	2.1	-1.2
Cc1cc2cc(CNC(=O)Nc3ccccc3)ccc2[nH]1	-1.0	3.4	3218	54.8*	-117.0	-84.2	BoNTA LC inh 1=6.3;BoNTF LC inh 1=-45.8;LF protease CP1=-7.6
Cc1ccc(C2NC(c3ccc(C)cc3)C(C)C(=NO)C2C)cc1 (stereo unspecified)	2.9	0.1	8306	-0.8	-9.9	-2.8
Cc1ccc(-n2c3c(cc(C(=O)N4CCN(C)CC4)c2=O)C(=O)CC(C)(C)C3)cc1	-1.2	2.3	9464	-0.3	8.9	-5.8
Cc1ccc(C(=O)NCCN2CCCC2)cc1	0.0	-1.4	3009	-0.1	-11.2	-2.4
COc1ccc(S(=O)(=O)N2CCN(C)CC2)cc1	-1.1	7.9	3909	2.6	73.9*	-5.0	BoNTA LC inh 1=-1.3;BoNTF LC inh 1=0.2;LF protease CP1=-2.9
Cc1ccc(NS(=O)(=O)c2ccc(C(=O)NCC(c3ccco3)N(C)C)cc2)cc1 (stereo unspecified)	1.7	-0.9	5202	3.4	-0.4	-1.5
CCCN(CCC)S(=O)(=O)c1ccc(NS(C)(=O)=O)cc1	0.0	1.5	3144	-0.4	-6.0	-1.9
O=c1n(S(=O)(=O)c2cccc3cccnc23)c2ccccc2n1S(=O)(=O)c1cccc2cccnc12	0.0	-14.8	20693*	6.7	7.8	-0.6
Nc1ccc2c(c1)Cc1ccccc1-2	1.3	1.0	2161	0.3	-7.3	-1.0
COC(=O)Cn1c(=O)n(CCc2ccccc2)c(=O)c2c3c(sc21)CCCC3	1.4	-4.1	10291	-0.7	-9.6	-2.5
COc1cc(CC(NC(C)=O)C(=O)NC2CCN(C(=O)c3ccc(C)cc3)CC2)cc(OC)c1 (stereo unspecified)	-1.4	10.0	2861	-0.2	42.8*	4.6	BoNTA LC inh 1=-0.7;BoNTF LC inh 1=-5.4;LF protease CP1=0.4
COc1ccc(C2CC(c3ccc(F)cc3)n3nc(NC(=O)c4ccco4)nc3N2)cc1 (stereo unspecified)	-0.2	-6.1	6286	-1.1	-4.0	-8.6	BoNTA LC inh 1=-2.1;BoNTF LC inh 1=-11.6;LF protease CP1=-5.3
